This excerpt belongs to a sample that is enriched for hits.
RMI-FANCM inh: RMI-FANCM interaction inhibition; Fluorescence polarization, RMI core complex with F-MM2 peptide; stronger effect = lower value; FP signal (polarization) at 33 µM; AID 1159607; 70,000 tested, 0.58% active; in the data active = FP signal below about 40
* marks the source's active call; other numbers are inactive results; ! = a repeat was not active.

SMILES	RMI-FANCM inh
Cc1cccc(Oc2nc3ccccn3c(=O)c2/C=C(\C#N)c2nc3ccccc3s2)c1	0*
O=C(c1ccc(=O)n(Cc2ccc(F)cc2)n1)N1CCN(c2ccccc2F)CC1	62
Cc1cc(Cl)c(Cl)cc1S(=O)(=O)Nc1ccccc1C(=O)O	63
Cc1ccc(C)c(Cn2cnc3c(-c4cccc(Cl)c4)csc3c2=O)c1	66
COC(=O)C1=C(C)Nc2[nH]ncc2C1c1ccccc1 (stereo not given)	69
CC(C)(C)OC(=O)NCCN=Cc1ccc(C(F)(F)F)cc1	52
COc1ccc(OC)c(-c2cc(C(=O)O)[nH]n2)c1	74
CCN(c1ccccc1)S(=O)(=O)c1ccc(C(=O)N(CCCN(C)C)c2nc3cc4c(cc3s2)OCO4)cc1	135
COc1ccc(C(CNC(=O)Cc2ccc(F)cc2)N2CCN(C)CC2)cc1 (stereo not given)	53
COc1ccccc1OCC(=O)NCC(c1ccsc1)N1CCCCCC1 (stereo not given)	57
Cc1ccc(-c2nc(C#N)c(N3CCN(C(=O)c4ccc(Cl)cc4)CC3)o2)cc1	68
O=c1cc(-c2ccccc2)oc2cc(O)cc(O)c12	55
COC(=O)/C(C#N)=C(\C#N)c1ccc(Br)o1	26*
CC(=O)c1ccc(NCN2C(=O)CCC2=O)cc1	60
C=CCN1C(=O)/C(=C\c2cc(C)n(-c3ccc(F)cc3)c2C)C(C(=O)OC)=C1C	31*
O=C(/C=C\c1ccco1)/C=C/c1ccc(-c2ccc(Cl)c(Cl)c2)o1	-11*
O=C(/C=C\c1ccco1)/C=C/c1ccc(-c2ccc(Br)cc2)o1	8*
O=C(O)c1cc(O)c2c(c1)[C@@H]([C@H]1c3cc(C(=O)O)cc(O)c3C(=O)c3c(O[C@H]4O[C@H](CO)[C@@H](O)[C@H](O)[C@H]4O)cccc31)c1cccc(O[C@H]3O[C@H](CO)[C@@H](O)[C@H](O)[C@H]3O)c1C2=O	22*
O=C1N=C(N2CCN(c3ccccc3F)CC2)S/C1=C\c1cccnc1	66
COc1ccc(C(=O)NCc2ccc(F)cc2)cc1OC	62
O=C1/C(=C/c2ccc(Cl)cc2)Oc2cc(O)ccc21	-17
CCOC(=O)c1ccccc1N/C=C(/C#N)c1nc(-c2ccc3c(c2)OCO3)cs1	81
Cc1cccc(NC(=O)Cn2nc(C3CC3)c3cnn(-c4ccccc4)c3c2=O)c1	100
O=S(=O)(O)c1nc2ccccc2o1	61
Cc1c(NC(=O)CC2CCCCN2S(=O)(=O)c2cccs2)c(=O)n(-c2ccccc2)n1C (stereo not given)	67
SMILES	RMI-FANCM inh
CC(=O)Oc1cccc2c1C(=O)c1c(OC(C)=O)cc(C(=O)O)cc1C2=O	34*
C=C(C)[C@@H]1CC[C@]2(CO)CC[C@]3(C)[C@H](CCC4[C@@]5(C)CC[C@H](O)C(C)(C)C5CC[C@]43C)C12 (stereo not given in full)	51
COc1cc2cc(CNc3ccc(C)cc3)c(=O)n(CC(=O)Nc3ccc(F)cc3F)c2cc1OC	9*
CN1C(=O)c2cccc(N)c2C1=O	-41*
CN1C(=O)c2cccc(NC(=O)c3ccc(N(C)C)cc3)c2C1=O	68
CCOc1cccc2sc(N(CCCN3CCOCC3)C(=O)c3cc(C)no3)nc12	68
Cc1[nH]c(=O)[nH]c(=O)c1CCC(=O)Nc1ccc(S(=O)(=O)N(C)c2ccccc2)cc1	69
S=c1[nH]nc(-c2ccncc2)n1/N=C\c1cn(-c2ccccc2)nc1-c1cccs1	56
CC(=O)Oc1ccccc1C(=O)O	50
Cc1ccc(/C=C2/SC(c3ccccc3)=NC2=O)o1	118
COc1ccc(-c2cn3c(C(=O)Nc4cc(C)on4)csc3n2)cc1	62
NC(=O)C[n+]1ccc2ccccc2c1	12*
O=C(CSc1nc2c([nH]c3ccccc32)c(=O)n1-c1ccc([N+](=O)[O-])cc1)N1CCc2ccccc21	65
CCOC(=O)Cn1c(=NC(=O)c2ccccc2Br)sc2cccc(F)c21	63
Cc1ccc(C2CC(c3cccs3)=NN2C(=O)CSc2nc(=O)n3ccc(C)cc3n2)cc1 (stereo not given)	88
Cc1ccccc1C1CC(c2cccc(NS(C)(=O)=O)c2)=NN1S(=O)(=O)c1ccc(Cl)cc1 (stereo not given)	59
Cc1nc2cc3ccccc3cc2c(=O)n1/N=C\N(C)C	8*
CC(C)(C)c1ccc(S(=O)(=O)NCc2ccc(C(=O)Nc3ccc(Cl)cc3)cc2)cc1	77
COc1cc(=O)n(-c2ccc(C)cc2)nc1C(=O)N1CCN(C(=O)c2ccco2)CC1	52
O=[N+]([O-])c1ccc(-c2nn(-c3ccccc3)cc2/C=N/n2c(-c3cccs3)n[nH]c2=S)cc1	12*
c1csc(-c2noc(-c3ccno3)n2)c1	62
Cc1ccc2oc(C(=O)NCc3cccs3)cc2n1	64
Cc1ccc(Cn2c3c(c(=S)[nH]c2=O)CCC3)cc1	65
COc1ccc(C2c3sc(=O)[nH]c3SC3C4CC(C5C(=O)N(c6ccccc6)C(=O)C45)C23)cc1 (stereo not given)	56
Brc1ccc(-c2ccc(Br)s2)s1	63
SMILES	RMI-FANCM inh
C/C=C\C(=O)NCc1ccc2[nH]c3c(c2c1)CCCC3	14*
Cc1ccc(C)c(S(=O)(=O)NCc2ccc(C(=O)N3CCN(c4ccccc4F)CC3)cc2)c1	75
N#C/C(=C/C1=Cc2ccccc2OC1)c1nc2ccccc2s1	-59
COc1ccc(-c2nnc(NC(=O)c3ccccc3)o2)cc1	69
COc1cc(O)c2c(c1)C(=O)c1cc(C)cc(O)c1C2=O	55
c1ccc2c(c1)nc1n2CCN1	65
CCOC(=O)OCCN1C(=O)c2cccc3c(Br)ccc(c23)C1=O	59
Cc1cc(NC(=O)c2cc(=O)c3ccccc3o2)n(-c2nc(-c3cccs3)cs2)n1	69
COc1ccc(-c2cc(C(F)(F)F)n3nc(-c4cccs4)cc3n2)cc1OC	9*
O=C(CS(=O)(=O)c1cn(Cc2ccccc2Cl)c2ccccc12)N1N=C(c2cccs2)CC1c1ccc(F)cc1 (stereo not given)	66
N#CC1=C(N)N=C(SCC(=O)Nc2nccs2)C(C(N)=O)C12CCCCC2 (stereo not given)	58
O=[N+]([O-])c1ccc(CN=C(NC(=S)N2CCOCC2)c2ccc([N+](=O)[O-])cc2)cc1	60
COc1nn(C)cc1C(=O)Nc1ccc(C(F)(F)F)cc1	57
O=C1c2cccc3cc([N+](=O)[O-])cc(c23)C(=O)N1CCCN1CCOCC1	17*
CCCN1CCCc2cc(CCNC(=O)CC(C)(C)C)ccc21	77
Cc1ccc2oc3nc(N)c(C#N)cc3c(=O)c2c1	5*
CCOC(=O)c1c(N)sc(C)c1-c1ccccc1	52
Cc1c(O)ccc2c(CN3CCCCC3)cc(=O)oc12	18*
CC(C)(C)C(=O)Nc1sc2c(c1C#N)CCCC2	58
O=C(NCCOc1ccc(F)cc1)NC1CCCCC1	60
O=C(Nc1sc2ccccc2c(=O)c1-c1ccc2c(c1)OCO2)c1cccs1	64
COc1ccc(-c2nn(-c3ccccc3)cc2CN(Cc2ccccc2)C(=O)/C=C/C(=O)O)cc1	61
CCCN1CCCc2cc(CCNS(=O)(=O)c3ccc(OC)c(F)c3)ccc21	192
CC(C)Oc1ccc(/C=N\NC(=O)c2cccs2)cc1	58
O=C(CSc1nccc(-c2cccs2)n1)N1CCOCC1	60
CC(=O)N1CCc2c(sc(NC(=O)c3cc(=O)c4ccccc4o3)c2-c2nc3ccccc3s2)C1	-23
c1csc(-c2ccn[nH]2)c1	55
Cc1cc(NS(=O)(=O)c2ccc(NC(=O)CCN3C(=O)c4ccccc4C3=O)cc2)nc(C)n1	60
Cc1c(C)c2c(c(C)c1O)CCC(C)(C(=O)O)O2 (stereo not given)	1*
CN(C)c1ccc(CCNC(=O)Cc2ccc(Cl)cc2)cc1	69
